This note sets out measurements from PubChem BioAssay AID1159580 (chemical genetic matrix, 2015).

The assay is described as follows: chemical genetic growth profiling, strain panel (AID 1159580).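 Also: tested at 20 µM; growth read once vehicle control cultures reached saturation at 30 °C; 1 = growth at the plate median or of vehicle wells; lower values mean less growth of the strain.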 Particulars: growth OD.
[1] abbreviates: S. cerevisiae deletion strains, locus YGR078C, strain PAC10, stronger effect = lower value.
Setting [2] is: S. cerevisiae deletion strains, locus YNL153C, strain GIM3, stronger effect = lower value.
[3] abbreviates: S. cerevisiae deletion strains, locus YNL322C, strain KRE1, stronger effect = lower value.
The mark [4] stands for this setting: S. cerevisiae deletion strains, locus YAL013W, strain DEP1, stronger effect = lower value.
The mark [5] stands for this setting: S. cerevisiae deletion strains, locus YBR229C, strain ROT2, stronger effect = lower value.
Where [6] appears, read: S. cerevisiae deletion strains, locus YDL101C, strain DUN1, stronger effect = lower value.
Where [7] appears, read: S. cerevisiae deletion strains, locus YDL134C, strain PPH21, stronger effect = lower value.
[8] abbreviates: S. cerevisiae deletion strains, locus YDR150W, strain NUM1, stronger effect = lower value.
Where [9] appears, read: S. cerevisiae deletion strains, locus YEL061C, strain CIN8, stronger effect = lower value.
Where [10] appears, read: S. cerevisiae deletion strains, locus YHR030C, strain SLT2, stronger effect = lower value.
The mark [11] stands for this setting: S. cerevisiae deletion strains, locus YHR087W, strain rtc3, stronger effect = lower value.
Where [12] appears, read: S. cerevisiae deletion strains, locus YJR043C, strain POL32, stronger effect = lower value.
The mark [13] stands for this setting: S. cerevisiae deletion strains, locus YJR075W, strain HOC1, stronger effect = lower value.
Where [14] appears, read: S. cerevisiae deletion strains, locus YLR039C, strain RIC1, stronger effect = lower value.
Setting [15] is: S. cerevisiae deletion strains, locus YLR058C, strain SHM2 (second series), stronger effect = lower value.
Setting [16] is: S. cerevisiae deletion strains, locus YLR085C, strain ARP6, stronger effect = lower value.
[17] abbreviates: S. cerevisiae deletion strains, locus YLR262C, strain YPT6, stronger effect = lower value.
The mark [18] stands for this setting: S. cerevisiae deletion strains, locus YML094W, strain GIM5, stronger effect = lower value.
Where [19] appears, read: S. cerevisiae deletion strains, locus YMR219W, strain ESC1, stronger effect = lower value.
[20] abbreviates: S. cerevisiae deletion strains, locus YMR263W, strain SAP30, stronger effect = lower value.
Where [21] appears, read: S. cerevisiae deletion strains, locus YMR307W, strain GAS1, stronger effect = lower value.
Setting [22] is: S. cerevisiae deletion strains, locus YNL298W, strain CLA4 (second series), stronger effect = lower value.
The mark [23] stands for this setting: S. cerevisiae deletion strains, locus YNR030W, strain Alg12, stronger effect = lower value.
The mark [24] stands for this setting: S. cerevisiae deletion strains, locus YOL006C, strain TOP1, stronger effect = lower value.
Setting [25] is: S. cerevisiae deletion strains, locus YPL055C, strain LGE1, stronger effect = lower value.
[26] abbreviates: S. cerevisiae deletion strains, locus YPL241C, strain CIN2, stronger effect = lower value.
[27] abbreviates: S. cerevisiae deletion strains, locus YPR135W, strain CTF4, stronger effect = lower value.

In all, about 5,500 compounds went through this assay and about 2,000 (36%) were called active. About 18% were inconclusive and are not listed. The list shows a part of the results. Unmarked numbers belong to inactive results. Rule as the data show it: active = normalized growth mostly below about 0.91 (no sharp cut-off); inconclusive = no clear call, values can overlap the other calls; inactive = mostly above about 0.92.

Consider `O=C(Cc1ccc(Cl)c(Cl)c1)OCCN1CCCC1`, for which the normalized growth (S. cerevisiae deletion strains, locus YAL040C, strain CLN3, stronger effect = lower value) is 1.02; the normalized growth (S. cerevisiae deletion strains, locus YDR363W, strain ESC2, stronger effect = lower value) was 1.02; the normalized growth (S. cerevisiae deletion strains, locus YER002W, strain NOP16, stronger effect = lower value) is 0.997; the normalized growth under setting [1] is 0.994; the normalized growth under setting [2] was 0.999; the normalized growth (S. cerevisiae deletion strains, locus YNL175C, strain NOP13, stronger effect = lower value) was 1.02. In addition, the normalized growth by setting is: (S. cerevisiae deletion strains, locus YNL197C, strain WHI3, stronger effect = lower value) 1; (S. cerevisiae deletion strains, locus YNL224C, strain SQS1, stronger effect = lower value) 1.01; under setting [3], 0.99; (S. cerevisiae deletion strains, locus YOR083W, strain WHI5 (second series), stronger effect = lower value) 1.03.

With `O=C1CCCN1c1ccc(Cl)c(Cl)c1`, the normalized growth is 0.987 under setting [4]; 0.977 under setting [5]; 0.939 under setting [6]; 0.969 under setting [7]; 0.968 under setting [8]; 0.933 under setting [9]. Moreover, the normalized growth reads like this: under setting [1], 0.976; under setting [10], 0.8; under setting [11], 0.989; under setting [12], 0.97; under setting [13], 0.983; under setting [14], 0.916. Also, the normalized growth runs as follows: under setting [15], 0.988; under setting [16], 0.894; under setting [17], 0.949; under setting [18], 0.853 (active); under setting [19], 0.988; under setting [20], 0.984. In addition, the normalized growth under setting [21] was 0.9; the normalized growth (S. cerevisiae deletion strains, locus YNL128W, strain TEP1, stronger effect = lower value) was 0.94; the normalized growth under setting [2] is 0.95; the normalized growth under setting [22] was 0.911; the normalized growth under setting [3] was 0.974; the normalized growth under setting [23] is 0.96. The normalized growth runs as follows: under setting [24], 0.748; under setting [25], 0.889; under setting [26], 0.847 (active); under setting [27], 0.913; (S. cerevisiae strains, strain wild type, stronger effect = lower value) 0.978.

For the molecule `Cc1ccc(=O)n(Cc2ccc(Cl)c(Cl)c2)n1`, the normalized growth runs as follows: under setting [4], 0.989; under setting [5], 1.01; under setting [6], 0.958; under setting [7], 0.989; under setting [8], 0.968; under setting [9], 1. The normalized growth reads like this: under setting [1], 0.977; under setting [10], 0.892; under setting [11], 1.01; under setting [12], 0.966; under setting [13], 0.986; (S. cerevisiae deletion strains, locus YKL190W, strain CNB1, stronger effect = lower value) 0.988. Moreover, the normalized growth reads like this: under setting [14], 0.921; under setting [15], 0.986; under setting [16], 0.938; under setting [17], 0.913; under setting [18], 0.974; under setting [19], 0.992. In addition, the normalized growth runs as follows: under setting [20], 0.99; under setting [21], 1.06; under setting [2], 0.949; under setting [22], 0.954; under setting [3], 0.988; under setting [23], 0.988. Further, the normalized growth was 0.899 under setting [24], 1.03 under setting [25], 0.985 under setting [26] and 0.918 under setting [27].
